Where “and” joins values, the source holds several entries; their conditions need not be identical. Identical values can stand only once. Results filed as inconclusive are left out. Calls of active or inactive are those of the source. The call rests on the fitted dose curve; in most records, active means well fitted curve in the direction sought with a large enough effect; inconclusive means small, poorly fitted or top-dose-only effect, or another doubt; inactive means no such curve, though single readings can be large; an effect the other way counts as inactive or inconclusive.
Legend:
[1] = qHTS Assay for Identifying Gametocytocidal Compounds (AID 743244); further: potency means the concentration at half of the fitted maximal effect;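 on max response: on the % scale 0 is the no-effect control and ±100 the full control effect; actives lower the fluorescent signal which means gametocytes are killed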; conditions: P. falciparum 3D7 stage III-V gametocytes, alamarBlue, 72 h; max response: hits give low values
Procedure, shortened: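 Stage III-V P. falciparum 3D7 gametocytes, 20,000 per well, were exposed to compounds for 72 h at 37C, 5% CO2. AlamarBlue was then added for 24 h and viability was read as fluorescence at Ex 525/Em 598 nm.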

[2] = P-glycoprotein substrates identified in KB-8-5-11 adenocarcinoma cell line, qHTS therapeutic library screen (AID 1346987); further: nearly all actives have a fitted effect of over 65% in size; further: potency means the concentration at half of the fitted maximal effect
Procedure, shortened: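 Human cervical adenocarcinoma KB-8-5-11 cells, selected in colchicine to over-express P-gp and assayed without it, were exposed for 72 h to titrated compounds. An ATP-based luminescent viability signal gave AC50.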

KB-3-1 = experiment: Cytotoxic Profiling of Annotated Libraries Using Quantitative High-Throughput Screening (AID 1296008); conditions: Five cell lines viability, CellTiter-Glo ATP luminescence, 48-72 h; max response: hits give low values; further: nearly all actives have a fitted effect of over 60% in size; further: potency means the concentration at half of the fitted maximal effect; on max response: on the % scale 0 is the no-effect control and ±100 the full control effect
Procedure, shortened: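 Cytotoxicity was measured as CellTiter-Glo ATP luminescence, read after 10 min at room temperature. Compound treatment of the cells lasted 48 or 72 hr at 37 degrees Celsius in a qHTS format.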

[3] = Drug repurposing screens with cells derived from glioblastoma tumor samples (AID 1345199); conditions: GBM patient neurospheres viability, ATP luminescence, 48 h; Potency: tumour line A; series mostly up to 45.9 µM; further: nearly all actives have a fitted effect of over 40% in size; further: potency means the concentration at half of the fitted maximal effect
Procedure, shortened: (§1)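 Primary testing used CD133+ neurospheres from four GBM patients, seven concentrations, 48 h exposure and ATP-based viability; confirmation added three slower-growing patient lines.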

astro = experiment: as above; conditions: viability, ATP luminescence, 48 h; series mostly up to 45.9 µM
Procedure, shortened: as §1

[4] = molecular target: Glutathione peroxidase 1 (Homo sapiens) (UniProt P07203); experiment: Primary qHTS Assay for Inhibitors of Recombinant Selenoprotein Glutathione Peroxidase 1 (GPX1) (AID 1845191); further: nearly all actives have a fitted effect of over 65% in size
Procedure, shortened: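 NADPH consumption tracked by fluorescence at 340/450 nm between t=0 and t=15 min, room temperature. Final mix: 10 nM GPX1, 100 nM glutathione reductase, 1 mM GSH, 0.5 mM NADPH, 0.5 mM cumene hydroperoxide, 0.01% BSA; 30 min compound–enzyme preincubation.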

[5] = molecular target: Phospholipid hydroperoxide glutathione peroxidase GPX4 (Homo sapiens) (UniProt P36969); experiment: Primary qHTS Assay for Inhibitors of Recombinant Selenoprotein Glutathione Peroxidase 4 (GPX4) (AID 1845192); further: nearly all actives have a fitted effect of over 65% in size
Procedure, shortened: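 NADPH consumption followed by fluorescence at 340/450 nm, t=0 and after 15 min at room temperature. Reaction started with cumene hydroperoxide (0.5 mM final) after 30 min compound–GPX4 preincubation; final 200 nM GPX4, 100 nM GR, 1 mM GSH, 0.5 mM NADPH.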

[6] = tested on: Zika virus NS2B-NS3 protease (linked construct); experiment: Primary screen NINDS Rhodamine qHTS for Zika virus inhibitors (AID 1347160); further: on the % scale 0 is the no-effect control and ±100 the full control effect; nearly all actives have a fitted effect of over 55% in size
Procedure, shortened: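 Aprotinin served as in-plate control. Conditions: 25 nM linked NS2B-NS3, pH 8.0 Tris buffer, titrated compounds, 15 min preincubation and 15 min reaction with 1.5 microM Rhod110 substrate at room temperature.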

[7] = Primary qHTS for inhibitors of nuclear receptor binding SET domain protein 2 (NSD2) in an isogenic RCH-ACV NSD2 p.E1099K mutant (9B) (AID 1645876); further: potency means the concentration at half of the fitted maximal effect; nearly all actives have a fitted effect of over 70% in size
[8] = molecular target: Luciferin 4-monooxygenase (Photinus pyralis) (UniProt P08659); experiment: Primary firefly luciferase (FLuc) qHTS assay for identification of artifact compounds. (AID 1845220); conditions: outcome: dose series up to 54.1 µM unless noted; further: nearly all actives have a fitted effect of over 60% in size
Procedure, shortened: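 FLuc 10 nM; luciferin 10 uM; ATP 10 uM; Tris-acetate pH 7.6, Mg-acetate 10 mM; 15 min RT preincubation; 5 min reaction; luminescence.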

[9] = tested on: Nanoluciferase (engineered Oplophorus gracilirostris luciferase); experiment: Primary Nanoluciferase (NLuc) qHTS assay for identification of artifact compounds. (AID 1845222);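 further: NLuc secreted into diluted conditioned medium of S16 cells; 0% = DMSO and -100% = no enzyme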
Procedure, shortened: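 NLuc from S16 cell medium (1:55) plus test compounds, 15 min, room temperature. Luminescence after Nano-Glo (1:100) addition, 5 min.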

[10] = Primary redox qHTS assay for identification of artifact compounds. (AID 1845223);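 further: 0% = DMSO and 100% = reference compound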
Procedure, shortened: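 Redox-cycling detection via DTT (250 uM final) oxidation coupled to Amplex Red (25 uM)/HRP (250 mU/mL) in HBSS. 15 min preincubation plus 30 min after DTT, room temperature. Ex/Em 525/598 nm; 4-parameter Hill fit against DMSO and 10 uM DA3003.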

CRL-7250 = normal cell line; experiment: qHTS assay to identify novel small-molecules to repurpose for Merkel cell carcinoma treatment (AID 1296009); conditions: MCC and control cell lines, CellTiter-Glo viability, 72 h; series mostly up to 92 µM; further: potency means the concentration at half of the fitted maximal effect; nearly all actives have a fitted effect of over 60% in size
Procedure, shortened: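 Cell viability measured by CellTiter-Glo following 72 hr compound treatment at 37 degree celsius, with NPC and MIPE libraries tested in 8- and 11-point concentration series.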

JEG-3 = experiment: Primary qHTS to identify gynecologic anti-cancer compounds using libraries of approved drugs and bioactive compounds (AID 1345084); conditions: Gynecologic cancer cell panel viability, ATPlite luminescence, 48 h; series mostly up to 57.5 µM; further: nearly all actives have a fitted effect of over 55% in size; further: potency means the concentration at half of the fitted maximal effect
Procedure, shortened: (§2)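 Cells, 1,000 per well, plated 16 h, then exposed 48 h at 37 C to compounds. Viability by ATPlite luminescence after 15 min at room temperature.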

[11] = molecular target: Calcium and integrin-binding protein 1 (Homo sapiens) (UniProt Q99828); experiment: Primary qHTS for Identification of Calcium Integrin Binding Protein 1 (CIB1) Competitor (AID 1508620);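 further: GST tagged CIB1 binding a fluorescein labelled alphaIIb integrin peptide tracer; top concentration of the series differs between compounds; on the % scale 0 is the no-effect control and ±100 the full control effect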
Procedure, shortened: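 CIB1-GST (1 uM final) and compound incubated 15 min at room temperature before adding FITC-alphaIIb peptide tracer (100 nM final). Competition for binding read by fluorescence polarization (ex 480, em 540) after another 15 min at room temperature.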

[12] = Primary fluorescence-based thiol-reactive (MSTI) qHTS assay for identification of artifact compounds. (AID 1845221);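 further: thiol-reactive compounds lower the probe fluorescence signal; nearly all actives have a fitted effect of over 65% in size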
Procedure, shortened: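 MSTI probe at 4 uM final in 2% DMSO/PBS pH 7.4; compounds, 1 h at room temperature in dark. Fluorescence Ex/Em 525/598 nm, normalised to Acetyl-MSTI and MSTI, fitted to 4-parameter Hill.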

CASKI = experiment: Primary qHTS to identify gynecologic anti-cancer compounds using libraries of approved drugs and bioactive compounds (AID 1345084); conditions: Gynecologic cancer cell panel viability, ATPlite luminescence, 48 h; series mostly up to 57.5 µM; further: nearly all actives have a fitted effect of over 55% in size; further: potency means the concentration at half of the fitted maximal effect
Procedure, shortened: as §2

OV90 = experiment: as above; conditions: Gynecologic cancer cell panel viability, ATPlite luminescence, 48 h; series mostly up to 57.5 µM
Procedure, shortened: as §2

Chain of Phospholipid hydroperoxide glutathione peroxidase GPX4 (Homo sapiens) (P36969 whole entry, looked up): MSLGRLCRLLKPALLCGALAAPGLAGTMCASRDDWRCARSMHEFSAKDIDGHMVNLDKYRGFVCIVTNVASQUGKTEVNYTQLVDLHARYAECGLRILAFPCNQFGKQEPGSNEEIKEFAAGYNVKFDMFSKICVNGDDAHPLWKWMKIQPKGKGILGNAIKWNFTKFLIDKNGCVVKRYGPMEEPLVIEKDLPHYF
Chain of Glutathione peroxidase 1 (Homo sapiens) (P07203 whole entry, looked up): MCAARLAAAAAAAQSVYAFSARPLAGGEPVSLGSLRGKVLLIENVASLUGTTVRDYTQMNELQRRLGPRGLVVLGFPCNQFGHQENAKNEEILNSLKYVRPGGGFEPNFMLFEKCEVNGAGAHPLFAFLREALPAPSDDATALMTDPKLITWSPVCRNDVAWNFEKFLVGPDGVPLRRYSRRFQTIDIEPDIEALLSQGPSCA
Chain of Calcium and integrin-binding protein 1 (Homo sapiens) (Q99828 whole entry, looked up): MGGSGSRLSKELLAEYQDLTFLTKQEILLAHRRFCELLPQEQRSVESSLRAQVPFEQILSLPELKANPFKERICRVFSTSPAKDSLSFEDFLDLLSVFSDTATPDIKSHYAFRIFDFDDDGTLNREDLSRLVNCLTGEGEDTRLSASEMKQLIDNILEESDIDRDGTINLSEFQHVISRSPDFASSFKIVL

CN(C)CCO
inactive: max response [1] 29.8% | Potency [2] | max response (KB-3-1) -9.6% | Potency [3] | Potency (astro)

COc1ccc(OC)c(C[C@H](C)N)c1
inactive: max response [1] -1.24% | max response (KB-3-1) 4.2% | Potency [3] | Potency (astro)

CCOP(=S)(OCC)SCSc1ccc(Cl)cc1
inactive: max response [1] -1.21% | Potency [2] | max response (KB-3-1) -9.26% | Potency [3] | Potency (astro)

Oc1cc[c]([Hg][Cl])cc1
active: Potency [1] 3.55 µM and 2.82 µM | Potency [2] 5.8 µM and 6.51 µM | Potency (KB-3-1) 6.51 µM | Potency (astro) 3.16 µM and 5.62 µM

CCN(CC)/[N+]([O-])=N/O
inactive: Potency [2] | max response (KB-3-1) -8.01% | Potency [3] | Potency (astro)

C[C@@H]1[C@H]2Cc3ccc(O)cc3[C@]1(C)CCN2C
inactive: max response [1] -6.63% | max response (KB-3-1) -14.3% | Potency [3] | Potency (astro)

C/C=C(\CC)C(=O)NC(N)=O
inactive: max response [1] -0.86% | Potency [2] | max response (KB-3-1) -1.21% | Potency [3] | Potency (astro)

CNC(C)Cc1ccccc1 (stereo unspecified)
inactive: max response [1] 7.96% | Potency [2] | max response (KB-3-1) -8.49% | Potency [3] | Potency (astro)

OCCN(CCO)CCO
inactive: max response [1] 5.27% | Potency [2] | Potency [4] | Potency [5] | max response (KB-3-1) 0.954% | Potency [3] | Potency (astro)

CCOc1cc(C=O)ccc1O
inactive: max response [1] -3.19% | Potency [2] | max response (KB-3-1) -13% | Potency [3] | Potency (astro)

O=C1CN=C(c2ccccc2)c2cc(Cl)ccc2N1
inactive: max response [1] 38.4% | Potency [2] | max response (KB-3-1) -13.7% | Potency [3] | Potency (astro)

CC(N)Cc1ccc2c(c1)OCO2 (stereo unspecified)
inactive: max response [1] -8.54% | Potency [2] | max response (KB-3-1) -15.3% | Potency [3] | Potency (astro)

C[C@@H](N)C(=O)c1ccccc1
inactive: max response [1] -12.7% | max response (KB-3-1) 2.24% | Potency [3] | Potency (astro)

C[C@@H]1[C@@H]2Cc3ccc(O)cc3[C@@]1(C)CCN2CCc1ccccc1
inactive: max response (KB-3-1) -19% | Potency (astro)
active: Potency [2] 12.6 µM

COC(=O)c1ccccc1C(=O)OC
inactive: max response [1] -14.6% | Potency [2] | max response (KB-3-1) 3.72% | Potency [3]

CNC(C)CC1CCCCC1 (stereo unspecified)
inactive: max response [1] -3.52% | Potency [2] | Potency [4] | Potency [5] | max response (KB-3-1) -19.8% | Potency [3] | Potency (astro)

Cc1ccc2c(c1)[C@]13CCCC[C@@H]1[C@H](C2)N(C)CC3
inactive: max response [1] -5.26% | Potency [2] | Potency [4] | Potency [5] | max response (KB-3-1) -5.13% | Potency (astro)

CN1CC[C@@]23CCCC[C@@H]2[C@@H]1Cc1ccc(O)cc13
inactive: max response [1] 4.44% | Potency [2] | max response (KB-3-1) -20.8% | Potency (astro)

O=C(O)CCCO
inactive: max response [1] 2.34% | Potency [2] | max response (KB-3-1) 4.02% | Potency [3] | Potency (astro)

CC(=O)[C@@]1(O)CC[C@H]2[C@@H]3CCC4=CC(=O)CC[C@]4(C)C3(F)[C@@H](O)C[C@@]21C (stereo partly specified)
inactive: max response [1] 7.59% | Potency [2] | Potency [4] | Potency [5] | max response (KB-3-1) -10.8% | Potency [3] | Potency (astro)

C=CCC1([C@@H](C)CCC)C(=O)NC(=O)NC1=O
inactive: max response [1] 0.546% | Potency [2] | max response (KB-3-1) -4.55% | Potency [3] | Potency (astro)

COc1cc(C[C@H](C)N)c(OC)cc1C
inactive: max response [1] -10.7% | Potency [2] | max response (KB-3-1) -5.3% | Potency [3] | Potency (astro)

CCCSc1cc(OC)c(CCN)cc1OC
active: Potency [2] 20 µM | Potency (KB-3-1) 17.8 µM | Potency (astro) 31.6 µM

Fc1cc(F)c2c(c1)[C@H]1C=CC[C@H]1C(c1cccnc1)N2 (stereo partly specified)
active: Potency [2] 4.61 µM | Potency [7] 6.49 µM | Potency (KB-3-1) 4.11 µM | Potency (CRL-7250) 4.61 µM | Potency (JEG-3) 25.1 µM
inactive: Potency [6] | Potency [4] | outcome [8] | Potency [9] | Potency [10]

C[N+](C)(C)CC(=O)[O-]
inactive: max response [1] 14.9% | Potency [2] | max response (KB-3-1) 9.58% | Potency [3] | Potency (astro)

CN[C@]1(c2ccccc2Cl)CCCCC1=O
inactive: max response [1] 1.48% | Potency [2] | max response (KB-3-1) -15.2% | Potency [3] | Potency (astro)

CCC(=O)O[C@H]1[C@@H](N2CCCCC2)C[C@H]2[C@@H]3CC[C@H]4C[C@H](OC(C)=O)[C@@H](N5CCCCC5)C[C@]4(C)[C@H]3CC[C@@]21C
inactive: max response (KB-3-1) -10.6% | Potency (astro)

CCOC(=O)C1(c2ccccc2)CCCN(C)CC1 (stereo unspecified)
inactive: max response [1] 9.62% | Potency [2] | Potency [4] | Potency [5] | max response (KB-3-1) -5.26% | Potency [3] | Potency (astro)

CCCCNC(C)(C)[P+](=O)O
inactive: max response [1] -17.6% | max response (KB-3-1) 5.36% | Potency [3] | Potency (astro)

COc1cc(C[C@H](C)N)c(OC)cc1Br
inactive: max response [1] -8.52% | Potency [2] | max response (KB-3-1) -6.95% | Potency (astro)

N#Cc1ccc(N2CCN(C(=O)COc3ccc4[nH]cc(CCN)c4c3)CC2)cc1
inactive: Potency [2] | Potency [6] | Potency [11] | Potency [4] | Potency [5] | outcome [8] | Potency [12] | Potency [9] | Potency [10] | max response (KB-3-1) -19.2% | Potency (CASKI) | Potency (JEG-3) | Potency (OV90)

— PubChem BioAssay (NCATS)
